Sampled rows, rich in hits. Any-hit rate of the full collection: about 2%.
NPR2 activator: human GC-B receptor activators, primary screen, HEK293 GC-B cells, cGMP TR-FRET, EC30 CNP; activation, % at 10 µM; 0% at EC30 CNP, 100% saturating CNP; AID 1920062, 2024; actives 0.11% (n = 370,000);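 active = activation at 10 µM reaching about 35% in either raw or pattern-adjusted values, limit read from the data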
ADAM10 inh: human ADAM10 inhibitors, primary screen, biochemical, QFRET, HTS; recombinant ADAM10, EDANS/DABCYL FRET peptide cleavage, 3 h; inhibition, % at 7 µM; Disintegrin and metalloproteinase domain-containing protein 10 (Homo sapiens), O14672; actives 0.62% (n = 370,000);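 active = inhibition above a per-campaign cutoff equal to the mean of compounds falling between control-based bounds plus 3 SD, cut at about 20% in these data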
Target sequence (O14672 214-748 limits assumed): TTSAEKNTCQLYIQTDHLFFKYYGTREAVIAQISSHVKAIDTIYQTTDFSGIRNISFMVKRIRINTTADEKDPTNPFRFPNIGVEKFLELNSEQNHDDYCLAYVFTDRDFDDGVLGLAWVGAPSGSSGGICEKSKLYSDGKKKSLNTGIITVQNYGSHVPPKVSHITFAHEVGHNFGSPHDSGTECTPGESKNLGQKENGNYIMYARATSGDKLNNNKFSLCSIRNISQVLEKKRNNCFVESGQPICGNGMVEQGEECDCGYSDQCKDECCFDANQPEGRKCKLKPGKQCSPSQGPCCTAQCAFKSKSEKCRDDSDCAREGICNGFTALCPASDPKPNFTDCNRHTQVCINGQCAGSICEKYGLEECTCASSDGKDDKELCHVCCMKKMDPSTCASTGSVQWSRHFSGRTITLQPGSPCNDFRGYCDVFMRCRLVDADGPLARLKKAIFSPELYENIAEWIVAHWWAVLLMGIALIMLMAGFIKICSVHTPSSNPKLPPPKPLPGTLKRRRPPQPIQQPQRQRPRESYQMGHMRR
ADAM17 inh: ADAM17 inhibitors, primary screen, biochemical, QFRET; inhibition, % at 6.95 µM; AID 720648, 2013; recombinant ADAM17, EDANS/DABCYL FRET peptide cleavage; actives 0.83% (n = 370,000);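 active = inhibition above the mean of compounds lying between control limits plus 3 SD, set per campaign, cut at about 8.5% in these data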
NPR1 activator: GC-A stimulated cGMP production enhancers – HEK293 GC-A cells, cGMP TR-FRET, EC30 ANP, primary screen | 0% at EC30 ANP, 100% saturating ANP | activation, % at 10 µM | AID 1671463, 2021 | Atrial natriuretic peptide receptor 1 (Homo sapiens), P16066 | actives 0.14% (n = 370,000); in the data active = activation above about 40%
FAS-TE inh: FAS thioesterase domain inhibitors, primary screen, biochemical, fluorescence intensity, uHTS; recombinant FAS-TE, OMFH fluorogenic substrate, fluorescence endpoint; inhibition, % at 15 µM; actives 0.67% (n = 360,000); Fatty acid synthase (Homo sapiens), P49327; AID 602261, 2012;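 active = compounds whose normalised, plate-corrected inhibition of enzyme fluorescence in the single-dose primary screen is 50% or more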
FAS-TE conf: FAS thioesterase domain inhibitors, confirmation, biochemical, fluorescence intensity, single concentration. shares compounds with FAS-TE inh. recombinant FAS-TE, OMFH fluorogenic substrate. inhibition, % at 15 µM. actives 45% (n = 2,300). AID 624325, 2012;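 active = compounds inhibiting the enzyme by at least 50% at 15 µM in any one of the replicates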
Of the large screens only hits and unclear results are named; the others gave an inactive call (follow-up assays come after a bar, where shown).

Cc1ccccc1-n1c(SCC(=O)c2c(N)n(C)c(=O)n(C)c2=O)nc2sc3c(c2c1=O)CCCC3	FAS-TE inh 90 | FAS-TE conf inactive
CS(=O)(=O)N(CC(=O)O)c1ccc(C23CC4CC(CC(C4)C2)C3)cc1	none
COc1ccc(N(C)S(=O)(=O)c2cccc(C(=O)Nc3ccc(OC)nc3)c2)cc1	none (no result: FAS-TE inh)
COC(=O)c1ccc(N/C(=N/S(=O)(=O)c2ccccc2)c2ccccc2)cc1	none
COc1ccc(CN(CCC(c2ccccc2)c2ccc(OC(C)C)cc2)C(=O)CCl)cc1OC (centres undefined)	FAS-TE inh 52 | FAS-TE conf inactive
CCn1cc(C(=O)NCc2ccco2)c(=O)c2cc(S(=O)(=O)N3CCCCCC3)ccc21	FAS-TE inh 78 | FAS-TE conf 58
Cc1c(C(=O)NCc2ccccn2)oc2ccc(S(=O)(=O)N3CCC4(CC3)OCCO4)cc12	none
COc1ccc(N2C(=O)N3[C@H](c4ccc(Cl)cc4)[C@@H]4C(=O)N(C5CCCCC5)C(=O)[C@@H]4[C@]3(Cc3ccc(Cl)cc3)C2=O)cc1	FAS-TE inh 88 | FAS-TE conf inactive
CC(C)(C)N1C(=O)[C@H]2[C@@H](c3ccc(Br)cc3)N3C(=O)N(c4cccc(F)c4)C(=O)[C@@]3(Cc3ccccc3)[C@H]2C1=O	FAS-TE inh 92 | FAS-TE conf 36
Cc1onc(-c2c(Cl)cccc2Cl)c1-c1nc2cc(Cl)ccc2c(=O)o1	FAS-TE inh 54 | FAS-TE conf inactive
CCOc1ccccc1NC(=O)CSc1nc(=O)n(CCCN2CCOCC2)c2c1CCC2	none
CCCCc1c(-c2ccccc2OC)ncn1Cc1ccc(OC)c(Cl)c1	none (no result: FAS-TE inh)
CC1(C)CC(=O)C=C(c2ccc(COC(=O)c3ccccc3)cc2)C1=O	FAS-TE inh 64 | FAS-TE conf 43
CCOC(=O)c1[nH]c(C)c(C(=O)NCc2ccc(C)cc2)c1C	none
COc1cccc(C(NC(C)=O)c2nc(-c3ccc(C)c(C)c3)cs2)c1 (centres undefined)	none
COc1cccc(C(=O)NCCN2C(=O)C3C4C=CC(C4)C3C2=O)c1 (centres undefined)	none (no result: FAS-TE inh)
CCOc1ccc(N(CC(=O)NCCSc2ccccn2)S(=O)(=O)c2ccc(Cl)cc2)cc1	none
Cc1c(OCC(=O)NC(Cc2ccc(Cl)cc2)C(=O)O)ccc2c(-c3ccccc3)cc(=O)oc12 (centres undefined)	FAS-TE inh 55 | FAS-TE conf 62
O=C(NNc1cccc([N+](=O)[O-])c1)/C(=C\c1cccnc1)NC(=O)c1ccccc1	FAS-TE inh 66 | FAS-TE conf 65
CCOc1ccc(NS(=O)(=O)c2ccc(NC(=S)NC(=O)C(C)C)cc2)cc1	none
COc1ccccc1/C=C(\NC(=O)c1ccc(OC)c(OC)c1)C(=O)Nc1ccc([N+](=O)[O-])cc1	FAS-TE inh 86 | FAS-TE conf inactive
CCC(CO)n1c(SCc2cc([N+](=O)[O-])cc3c2OCOC3)nc2ccccc2c1=O (centres undefined)	FAS-TE inh 54 | FAS-TE conf inactive
Cc1ccc2nc(N/C(N)=N/S(=O)(=O)c3ccc([N+](=O)[O-])cc3)nc(C)c2c1	FAS-TE inh 67 | FAS-TE conf 55
C[C@H]1[C@@H](OC(=O)NCc2cccs2)CC[C@@]23CCCN2C(=O)CCC[C@@H]13	none (no result: FAS-TE inh)
CCNc1ccc(C(=O)N/N=C/c2c(C)nn(-c3ccccc3)c2N2CCCC2)cc1[N+](=O)[O-]	FAS-TE inh 70 | FAS-TE conf inactive
CCn1c2ccccc2c2cc(C=NNC(=O)c3ccoc3C)ccc21	none (no result: FAS-TE inh)
COC(=O)C(C(=O)OC)[C@H]1C=C[C@@H](C(=O)NS(=O)(=O)c2ccc(C)cc2)N(C(C)=O)C1	none (no result: FAS-TE inh)
O=C(C[C@H]1C[C@H](C(=O)N2CCOCC2)[C@@]2(CCC3CCCC3)c3[nH]c4cc(-c5ccco5)ccc4c3CCN2C1=O)NCCN1CCOCC1	FAS-TE inh 69 | FAS-TE conf 80
O=C(NCc1ccccc1)C1(C(=O)C2CC2)CC(c2ccccc2C(F)(F)F)=NO1 (centres undefined)	none (no result: FAS-TE inh)
O=C(COc1cccc2ccccc12)Nc1ccc(Cl)cc1C(=O)O	none
COCCCNC(=O)C[C@H]1C[C@H](C(=O)N2CCOCC2)[C@@]2(CCC3CCCC3)c3[nH]c4cc(-c5ccco5)ccc4c3CCN2C1=O	FAS-TE inh 59 | FAS-TE conf 29
COc1cc(/C=C(\C#N)c2ccccn2)ccc1OCc1ccc(Cl)cc1	none
O=C(NCc1ccccc1)OCCN1C(=O)CCC12CCC(c1ccccc1)CC2 (centres undefined)	none (no result: FAS-TE inh)
CCN(Cc1ccccc1)C(=O)COC(=O)c1cc(Cl)nc(Cl)c1	FAS-TE inh 55 | FAS-TE conf 66
CCCC(=O)NC1=C(Cl)C(=O)c2ccccc2C1=O	FAS-TE inh 53 | FAS-TE conf 56
COc1ccc([C@@H]2[C@@H]3C(=O)N(C(C)(C)C)C(=O)[C@@H]3[C@]3(Cc4ccccc4)C(=O)N(c4cccc(F)c4)C(=O)N23)cc1	FAS-TE inh 52 | FAS-TE conf inactive
CC(=O)C1CCC2C3CCC4=CC(=O)CCC4(C)C3C(O)CC12C (centres undefined)	none
O=C1N=c2ccc([N+](=O)[O-])cc2=C1c1sc(=O)[nH]c1O	FAS-TE inh 56 | FAS-TE conf 66

Screening data (PubChem BioAssay)
